The list is not random: actives were taken first. Their share in the collection is about 11%.
Luciferase inh – blocks purified firefly luciferase enzyme activity; P08659; purified P. pyralis luciferase, luminescence, biochemical; AID 1347043; hit rate 2.5% among 76,000; Potency, µM (titrated, usually from 115 µM), most hits filed as inhibitors; also: nearly all actives have a fitted effect of over 65% in size
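Biochemical qHTS: compound (6-point titration) added to 10uM D-luciferin plus 10uM ATP in Tris acetate pH 7.5 buffer with Mg, Tween-20 and BSA, then purified enzyme at 10nM; light output imaged.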
NIH3T3 tox – cytotoxic compounds in NIH 3T3 cells. AID 1345082. Potency, µM (top dose mostly 96.7 µM), for inactives: at the top dose activity change, negative = cytotoxicity, usual class: inhibitors. NIH 3T3 viability, CellTiter-Glo ATP luminescence, 48-72 h. hit rate 4.3% among 94,000; also: nearly all actives have a fitted effect of over 55% in size
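Mouse fibroblast NIH 3T3 cells, 400 per well, received compound via pintool and were incubated for 48 or 72 hr prior to CellTiter-Glo ATP luminescence measurement.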
NPR1 antag – human Npr1 receptor antagonism; HEK293 hNpr1 GloSensor cGMP, ANP-stimulated luminescence; Potency, µM (series often up to 46.3 µM), for the others: at the top dose activity change, negative = inhibition, most hits filed as inhibitors; hit rate 1.6% among 76,000; AID 1347048; calls by dose curve; also: nearly all actives have a fitted effect of over 60% in size
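HEK293 cells stably expressing human Npr1 and cGMP GloSensor pGS-40F, loaded 2 h with 2% GloSensor reagent, given compound 30 min at room temperature. Luminescence read before and 20 min after 0.1 nM hNppA.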
HEK cytotox – HEK 293 cell cytotoxicity; hit rate 6.6% among 94,000; HEK 293 viability, ATP luminescence (CellTiter-Glo), 48-72 h; Potency, µM (series often up to 115 µM), for the others: at the highest dose activity change, negative = cytotoxicity, most hits filed as inhibitors; AID 1345083; also: nearly all actives have a fitted effect of over 60% in size
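Viability of HEK 293 cells, plated at 250 cells/well, was judged by cellular ATP after compound treatment for 48 or 72 hr. Luminescence was imaged 10 min after CellTiter-Glo addition at room temperature.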
Numbers without * were called inactive; i = inactive; ? = inconclusive; nt = not tested or not shown; [ ] = another dose, or the depositor's remark. Unless noted, calls follow the shape of the dose curve; as a rule, active = well fitted curve in the direction sought with a large enough effect; inconclusive = small, poorly fitted or top-dose-only effect, or another doubt; inactive = no such curve, though single readings can be large; an effect the other way counts as inactive or inconclusive. % is scaled to controls: 0 for no effect and ±100 for the full control effect; potency is read from the fitted curve at half-maximal effect.

SMILES	Luciferase inh	NIH3T3 tox	NPR1 antag	HEK cytotox
Cc1cc(-c2nc3ccncc3[nH]2)c(C)o1	45µM*	?	0%[70.6 µM]	?
COc1ccc(-c2cnc3[nH]cc(CC(=O)N4CCC(OC)CC4)c3c2)cc1	22µM*	?	-13%[70.6 µM]	?
CCOCC1(C)COc2ccc(C(=O)NCCc3ccccc3)cc2N1 (stereo not drawn)	22µM*	?	-5%[70.6 µM]	?
O=C1Nc2ccc(-c3ccccc3)cc2C(=O)N2CC[C@H](NS(=O)(=O)c3cccs3)[C@@H]12	i	20µM*	-14%	?
COCCCNC(=O)C(NC(=O)c1ccccc1)C1CCN(C(=O)c2ccc(Cl)cc2)CC1 (stereo not drawn)	i	-1%	0%	3%
COCCN1C[C@H]2COc3ccc(C)cc3[C@H]2N(C(=O)c2cccc(OC)c2)CCC1=O	nt	-20%	nt	?
COc1ccccc1-c1cnc(Nc2cncnc2)c2c1CCO2	i	?	1%[70.6 µM]	?
COc1ccccc1CN1CCCn2nc(C)c(-c3ccccc3[S+](C)(=O)[O-])c21	i	35µM*	-19%[70.6 µM]	45µM*
COCc1nc2nc(-c3ccccc3)c(-c3cccc(CO)c3)cc2n1C	?	?	2%[70.6 µM]	-7%[172 µM]
Fc1ccccc1CN1CCNc2cnc(Nc3ccccc3)cc2C1	i	?	?	100µM*
O=C(Nc1ccc2ncnc(N3CCCCC3)c2c1)c1ccc(F)c(F)c1	i	?	-28%	45µM*
COc1ccc(CC(=O)N2CCCN(c3cc(-c4ccccc4)[nH]n3)CC2)cc1	i	-25%	0%	?
O=C(NC1CCCCC1)c1cc(-c2ccc(F)cc2)c2nncn2n1	nt	?	nt	-8%
Cn1ccc2c(C(=O)NCc3cccnc3)nc(-c3cncnc3)cc21	i	45µM*	2%[70.6 µM]	-21%[172 µM]
CCn1ncc(CN2C[C@@H](COCC3CC3)[C@H](c3ccccn3)C2)c1C	i	-18%	9%	?
O=C(NCCn1ccn2nc(-c3ccc(F)cc3)cc2c1=O)c1c(F)cccc1Cl	i	?	2%	32µM*
CC(C)n1cc(-c2cc(C(=O)N(C)Cc3cccnc3)c3cc(F)ccc3n2)cn1	35µM*	-19%	-2%	?
COc1cc(OC)cc(OCc2nc3c(n2Cc2ccccc2)C(=O)N(Cc2ccccc2F)CCN3)c1	i	?	-21%	32µM*
COC(=O)c1ccc2nc(C[C@@H]3C[C@@H](C(C)C)[C@H](CN(C)C)C=C3C)[nH]c2c1	i	71µM*	-12%[70.6 µM]	?
O=C(NC[C@H]1Cn2c(-c3ccc4c(c3)OCO4)cnc2CO1)c1ccc2c(c1)OCO2	?	28µM*	-27%[70.6 µM]	63µM*
C#Cc1cccc(C(=O)N2CCC(Cc3ccc(Cl)cc3)(C(=O)OCC)CC2)c1	i	20µM*	-5%	?
O=c1c(NS(=O)(=O)c2cccc(F)c2)ccc2n1C[C@H]1C[C@@H]2CN(S(=O)(=O)c2ccccc2)C1	i	?	1%	-17%
CC1(c2noc(-c3ccccn3)n2)CCN(C(=O)CCc2nc3ccc(Cl)cc3[nH]2)CC1	i	?	-16%	50µM*
COc1cc(-c2onc(C)c2C(=O)NCCCSC)cc(OC)c1OC	i	5%	-27%	i
COc1cccc(C(=O)N2CCC3(CC2)N(c2ccccc2)C(=O)CS3=O)c1 (stereo not drawn)	nt	-25%	nt	-7%
SMILES	Luciferase inh	NIH3T3 tox	NPR1 antag	HEK cytotox
CN(C)CC1(COc2ccc(S(C)(=O)=O)cc2)C[C@@H](O)[C@@H](O)C1 (stereo partly drawn)	i	4%[138 µM]	-20%[70.6 µM]	-1%[172 µM]
O=C(NCC1CCCCCC1)[C@@H]1CCCN1c1nccc(Nc2ccccc2Cl)n1	nt	32µM*	nt	25µM*
Cc1cc(C(=O)N(CCC(=O)NCCC(C)C)CCC(C)C)c(C)o1	i	?	-16%	32µM*
O=c1cc(-c2ccccn2)oc2c(Nc3cccnc3)nccc12	i	11µM*	4%[70.6 µM]	?
CCc1nc2c(c(-c3ccc(Cl)cc3)n1)CCN(Cc1cccn1C)CC2	i	?	0%	?
Cc1ccccc1-c1cnc2n[nH]c(-c3ccccc3)c2n1	i	50µM*	-23%[70.6 µM]	89µM*
CN(C)c1ccc(CN2CCC3(CC2)C(=NC2CCCCC2)NC(=O)N3c2cc(F)cc(F)c2)cc1	nt	-25%	nt	?
CNC(=O)c1cc(C2CC2)nc2onc(C3CCN(C(=O)Nc4ccc(C)c(F)c4)C3)c12 (stereo not drawn)	nt	?	nt	45µM*
FC(F)(F)c1cccc(C2=NOC3(CCN(Cc4ccccc4)CC3)C2)c1	i	?	4%	?
CC1=C[C@@H](CN2CCN(CCO)CC2)[C@H](C(C)C)C[C@H]1Cc1nnc(-c2ccc([N+](=O)[O-])cc2)o1	i	?	-3%	?

Screening data deposited in PubChem by National Center for Advancing Translational Sciences (NCATS).
